Assay outcomes as filed in PubChem BioAssay.
Most compounds without a hit are left out; they make up all but 1.3% or so of the library.
Vif-APOBEC3G blk: blocks the Vif interaction with human APOBEC3G; Potency, µM (series often up to 46.1 µM), hits mostly inhibitors; 410,000 compounds, 0.076% hits; AID 602310; HeLa A3G-eYFP + Vif (tagged APOBEC3G with the HIV-1 protein that degrades it), YFP fluorescence, overnight; note: nearly all actives have a fitted effect of over 60% in size
Target sequence (Q9HC16 whole entry, looked up): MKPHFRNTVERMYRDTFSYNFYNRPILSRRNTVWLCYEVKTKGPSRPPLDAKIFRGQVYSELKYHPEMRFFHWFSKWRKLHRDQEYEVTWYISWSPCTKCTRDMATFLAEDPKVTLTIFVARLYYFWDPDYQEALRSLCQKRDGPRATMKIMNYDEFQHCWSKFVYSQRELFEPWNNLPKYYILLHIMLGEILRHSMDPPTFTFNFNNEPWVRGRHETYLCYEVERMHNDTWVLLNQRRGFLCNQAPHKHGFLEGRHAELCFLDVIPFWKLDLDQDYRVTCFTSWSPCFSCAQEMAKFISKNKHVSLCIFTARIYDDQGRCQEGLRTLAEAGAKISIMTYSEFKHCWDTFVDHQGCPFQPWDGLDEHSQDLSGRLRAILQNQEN
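Read-out is eYFP fluorescence (Ex 488/Em 500-530) from Vif-expressing HeLa A3G-eYFP cells; more signal means A3G escaped Vif-mediated degradation. Cells plated overnight, compound pinned in, incubated overnight at 37 deg C.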
TRPML1 blocker: human mucolipin-1 channel inhibition; TRPML1-inducible cells, Ca2+ dye fluorescence, FDSS; active compounds read low; inhibition of EC80 agonist-evoked calcium signal; Q9GZU1; activity change, negative = inhibition, % (concentration not given with the values); 390,000 compounds, 0.02% hits; in the data active = activity change below about -50%; inconclusive = between about -30% and that limit;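 note: stimulus is agonist 54-4 at its EC80 concentration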
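Calcium fluorescence in TRPML1-DL cells induced overnight with Tet: a 110 s read after compound pin addition, then a 110 s antagonist read after challenge with 54-4 at 4 uM final (EC80).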
Glioma ERSR ind: inducers of ER stress response in human glioma cells; U87-MG GRP78 promoter luciferase reporter, 16 h; Potency, µM, hits mostly activators; 420,000 compounds, 0.02% hits; AID 602332; note: series mostly up to about 76 µM; nearly all actives have a fitted effect of over 35% in size
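Stably transfected U87-MG glioma cells carrying a GRP78-based luciferase sensor; 16 h compound incubation. Luminescence end-point read 10 min after Bright-Glo addition at room temperature.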
TRPML1 ag: human mucolipin-1 channel agonism; Q9GZU1; TRPML1-expressing cells, Ca2+ dye fluorescence, FDSS; activation, % (test concentration not listed); 410,000 compounds, 0.12% hits; in the data active = activation above about 50%; inconclusive = mostly about 30% to 49%
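Tet-induced TRPML1-DL cells, 1,500 per well, cultured overnight, were loaded with a no-wash Ca2+ dye for 45–90 min. Calcium fluorescence was recorded on the FDSS for 110 s after compound addition, before the EC80 agonist (4 uM 54-4) was added.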
12-LOX inh: ALOX12 (human) lipoxygenase inhibition. purified 12hLO, xylenol orange hydroperoxide absorbance. Potency, µM (top dose mostly 108 µM), most hits filed as inhibitors. 580,000 compounds, 1.1% hits. AID 1671190
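Purified human 12hLO (150 nM final) in 25 mM Hepes, 0.01% Triton X-100, pH 7.0 was preincubated 15 min at room temperature with compound. Then 40 uM arachidonic acid was added, 30 min. Hydroperoxide was read by Fe-XO absorbance ratio 573/405 nm.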
Vif-APOBEC3F blk: blocks the Vif interaction with APOBEC3F. 390,000 compounds, 0.2% hits. Potency, µM (series often up to 46.1 µM). HeLa A3F-eYFP + Vif (tagged APOBEC3F with the HIV-1 protein that degrades it), YFP fluorescence increase. AID 602313; note: nearly all actives have a fitted effect of over 65% in size
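HeLa cells stably expressing Vif plus C-terminally eYFP-tagged A3F were seeded, incubated overnight at 37 deg C, dosed with compound, incubated overnight again at 37 deg C. Yellow fluorescence (Ex 488/Em 500-530) reported blocked Vif-mediated A3F-eYFP degradation.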
Numbers stand for hits; . = inactive; ? = inconclusive; / = not tested or not shown; ! = repeats disagree; [ ] = remark or other dose. Unless noted, calls come from the whole dose curve; as a rule, active = well fitted curve in the direction sought with a large enough effect; inconclusive = small, poorly fitted or top-dose-only effect, or another doubt; inactive = no such curve, though single readings can be large; an effect the other way counts as inactive or inconclusive.

SMILES	Vif-APOBEC3G blk	TRPML1 blocker	Glioma ERSR ind	TRPML1 ag	12-LOX inh	Vif-APOBEC3F blk
CC(C)N1C[C@@H]2OCC(=O)N(CC3CC3)[C@@H]2C1	/	/	/	/	.	/
CN(C)C(=O)Oc1c(Cl)cc(Cl)c2cccnc12	.	.	.	.	.	.
COCCNC(=O)[C@H]1CN2CC[C@H]1C[C@@H]2Cn1cc(-c2ccc(C(C)(C)C)cc2)nn1	/	/	/	/	.	/
CN1CCN(c2ccc(/C=C3\C(=O)NC(=S)N(c4cccc(Br)c4)C3=O)o2)CC1	22µM	.	.	.	?	25µM
NC(Cc1ccc(N(CCCl)CCCl)cc1)C(=O)O (stereo not given)	/	/	.	.	/	/
CCN1/C(=C/C=C/C2=[N+](CC)c3ccccc3C2(C)C)C(C)(C)c2ccccc21	.	.	.	76	?	.
Cc1noc(C)c1-c1cnc2[nH]cc(CC(=O)N3CCN(C)CC3)c2c1	/	/	/	/	.	/
CCN(CC)CCOC(=O)C(O)(c1ccccc1)c1ccccc1	.	.	.	.	.	.
O=C1NC(=O)N(Cc2ccccc2)C(=O)/C1=C\C=C\c1ccco1	.	.	?	.	40µM	?
Cc1c(-c2ccc(Cl)cc2)c(=O)oc2ccc(OC(=O)N(C)C)cc12	/	/	/	/	.	/
Cc1ccccc1-n1c(O)c(/C=N/Nc2nc3c(c(=O)n(C)c(=O)n3C)n2C)c(=O)[nH]c1=S	.	.	.	.	?	.
Cc1nc(-c2ccco2)cc([C@H]2CN3CC[C@H]2C[C@@H]3CNC(=O)Cc2cccs2)n1	/	/	/	/	.	/
O=C1NC(=O)N(Cc2ccco2)C(=O)/C1=C/C=C/c1ccco1	?	.	?	.	40µM	?
Cn1nc(-c2ccccc2)cc1[C@H]1CN2CC[C@H]1C[C@@H]2CNC(=O)Nc1ccccc1	/	/	/	/	.	/
O=C(Cn1c(=O)oc2ccccc21)N1[C@H]2CC[C@@H]1c1cnc(-c3ccc(F)cc3)nc1C2	/	/	/	/	.	/
N[C@@H](Cc1ccc(Oc2cc(I)c(O)c(I)c2)c(I)c1)C(=O)O	/	/	/	/	5.1µM	/
COc1cc(CN2CCNCC2)cc(OC)c1OC	.	.	.	.	6.3µM	.
CCCCCCCCc1ccc(O)cc1	.	.	.	.	?	.
O=C1NC[C@H]2CN(C3CCOCC3)CCN12	/	/	/	/	.	/
Cc1ccc([N+](=O)[O-])[c]2c1[O][Hg]2	/	/	/	/	0.051µM	/
Clc1ccc(N2CCN(CC3[C@H]4CNC[C@@H]34)CC2)nc1 (stereo not given in full)	/	/	/	/	32µM	/
Cc1ccc(NC(=O)N(Cc2ccc3c(c2)OCO3)C2CCN(Cc3ccccc3)CC2)cc1C	.	.	.	.	.	.
O=C(CN1CCCC1)c1ccccc1	.	/	.	.	/	/
Cc1cc(/C=C2\C(=O)NC(=O)N(c3cccc(F)c3)C2=O)c(C)n1-c1ccc(C(=O)O)c(Cl)c1	.	?	.	.	7.9µM	.
Cc1ccc2c(Cl)cc(Cl)c(O)c2n1	.	.	28µM!	.	?	?
SMILES	Vif-APOBEC3G blk	TRPML1 blocker	Glioma ERSR ind	TRPML1 ag	12-LOX inh	Vif-APOBEC3F blk
C[C@]12CC[C@@H]3c4ccc(O)c(O)c4CC[C@H]3[C@@H]1CC[C@@H]2O	?	.	.	.	5µM	?
CC1=Nc2ccccc2/C1=C/c1c(O)[nH]c(=O)[nH]c1=O	.	.	.	.	28µM	.
COc1cc2c(cc1OCc1ccccc1)NC(=O)C21CCN(c2ccccn2)CC1	/	/	/	/	.	/
C[C@]12CCC3C(CCC4=CC(=O)CC[C@@H]43)C1CCC2O (stereo not given in full)	/	/	.	/	/	/
C[N+]12CCC(CC1)C(C(O)(c1ccccc1)c1cccs1)C2 (stereo not given)	.	.	.	.	45µM	.
Cc1cccc(-n2c(O)c(/C=N/Nc3nc4c(c(=O)n(C)c(=O)n4C)n3C)c(=O)[nH]c2=S)c1	.	.	.	.	32µM	.
OCC1CN(C2CCC2)CC12CCNCC2 (stereo not given)	/	/	/	/	.	/
O=C(Nc1ccccc1)N1C[C@@H]2C[C@H](C1)c1c(-c3ccccc3F)ccc(=O)n1C2	/	/	/	/	.	/
